Compounds with a hit are over-represented: about 10% of the library has one in this group of screens.
GPT2 inh – Primary qHTS assay for inhibitors of Glutamate pyruvate transaminase 2 (GPT2). Recombinant GPT2, coupled pyruvate oxidase/HRP Amplex Red fluorescence. 0.25% of 100,000 active. AID 1671188, 2021. Alanine aminotransferase 2 (Homo sapiens), Q8TD30. Potency, µM (doses to about 57.7 µM), actives largely listed as inhibitors; further: nearly all actives have a fitted effect of over 60% in size
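Fluorescence read-out: pyruvate from GPT2 turnover coupled to pyruvate oxidase, HRP and Amplex Red (0.2mM ThPP, 0.2U/mL PO and HRP, 50uM Amplex final). Substrates 250uM a-KG, 2mM L-alanine; enzyme 10ng/uL; 30 min RT.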
hNpr1 antagonist – Natriuretic polypeptide receptor (hNpr1) antagonism - Primary qHTS; Atrial natriuretic peptide receptor 1 (Homo sapiens), P16066; 1.6% of 76,000 active; Potency, µM (doses to about 46.3 µM), hits mostly inhibitors; HEK293 hNpr1 GloSensor cGMP, ANP-stimulated luminescence; calls by dose curve; further: nearly all actives have a fitted effect of over 60% in size
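Compound pre-incubated 30 min at room temperature on GloSensor-loaded HEK293 cells stably carrying hNpr1 and the pGS-40F cGMP biosensor. Stimulation uses hNppA at 0.1 nM final; luminescence is taken at baseline and 20 min post-agonist.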
HEK cytotox – Cytotoxic Profiling in HEK 293 Cell Line of Diverse Libraries Using Quantitative High-Throughput Screening; HEK 293 viability, ATP luminescence (CellTiter-Glo), 48-72 h; Potency, µM (highest dose often 115 µM), most hits filed as inhibitors; 6.6% of 94,000 active; AID 1345083, 2018; further: nearly all actives have a fitted effect of over 60% in size
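Read-out: CellTiter-Glo ATP luminescence. Cells: HEK 293, 250 cells/well. Exposure: 48 or 72 hr, 37 degree Celsius.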
3T3 cytotox – Cytotoxic Profiling in NIH 3T3 Cell Line of Diverse Libraries Using Quantitative High-Throughput Screening; NIH 3T3 viability, CellTiter-Glo ATP luminescence, 48-72 h; Potency, µM (doses to about 96.7 µM), usual class: inhibitors; 4.3% of 94,000 active; AID 1345082, 2018; further: nearly all actives have a fitted effect of over 55% in size
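NIH 3T3 cells at 400 cells/well received 23 nL of compound by pintool and were incubated 48 or 72 h at 37 °C. Viability was read as ATP-coupled CellTiter-Glo luminescence.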
FLuc inh – Firefly luciferase inhibition profiling of diverse chemical library using quantitative high-throughput screening; Luciferin 4-monooxygenase (Photinus pyralis), P08659; purified P. pyralis luciferase, luminescence, biochemical; Potency, µM (titrated, usually from 115 µM), hits mostly inhibitors; 2.5% of 76,000 active; AID 1347043, 2019; further: nearly all actives have a fitted effect of over 65% in size
Target sequence (P08659 whole entry, looked up): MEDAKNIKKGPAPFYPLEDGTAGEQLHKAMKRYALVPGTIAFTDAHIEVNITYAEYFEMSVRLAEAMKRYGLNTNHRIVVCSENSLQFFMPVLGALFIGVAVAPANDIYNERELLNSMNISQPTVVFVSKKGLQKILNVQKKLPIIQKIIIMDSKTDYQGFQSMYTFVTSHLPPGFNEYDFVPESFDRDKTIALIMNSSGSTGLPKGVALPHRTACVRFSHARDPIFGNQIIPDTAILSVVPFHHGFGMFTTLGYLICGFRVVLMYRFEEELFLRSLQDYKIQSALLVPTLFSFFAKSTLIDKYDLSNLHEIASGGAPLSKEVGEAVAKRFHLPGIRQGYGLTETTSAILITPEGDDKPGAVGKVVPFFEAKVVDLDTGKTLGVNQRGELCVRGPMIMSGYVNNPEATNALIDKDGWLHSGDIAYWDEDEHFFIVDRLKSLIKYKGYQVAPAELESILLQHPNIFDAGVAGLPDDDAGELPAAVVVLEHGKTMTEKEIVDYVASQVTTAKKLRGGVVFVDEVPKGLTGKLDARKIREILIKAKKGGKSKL
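Cell-free enzyme assay, 10nM P. pyralis luciferase, luciferin and ATP each at 10uM. Inhibition profiled over a 6-point titration, read as luminescence.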
A number is an active result; i = inactive; ? = inconclusive; nt = no result shown; [ ] = dose if it differs, or a comment. Unless noted, the call rests on the fitted dose curve; in most records, active means well fitted curve in the direction sought with a large enough effect; inconclusive means small, poorly fitted or top-dose-only effect, or another doubt; inactive means no such curve, though single readings can be large; an effect the other way counts as inactive or inconclusive.

SMILES	GPT2 inh	hNpr1 antagonist	HEK cytotox	3T3 cytotox	FLuc inh
CC(=O)c1ccc(NC(=O)Cn2c(-c3ccc(Cl)cc3)nc(C)cc2=O)cc1	i	i	44.7µM	?	i
CCOC(=O)c1cccc(NC(=O)c2ccc3c(c2)N(CC)C2CCCCCN2C3=O)c1 (stereo unspecified)	i	i	?	20µM	i
Cc1nn(-c2ccccc2)c2c1C(C1CC1)N(C1CCN(C(=O)c3ccccc3)C1)C2=O (stereo unspecified)	nt	nt	?	14µM	nt
COc1ccc(Nc2cc3c(cn2)CN(CCc2ccccc2)CCN3)cc1OC	?	i	50µM	25µM	i
O=C(Nc1cccc(Cl)c1)c1cc(-c2ccc[nH]2)n[nH]1	i	?	i	i	1.6µM
COCc1cn(C[C@H]2C[C@@H](NC(=O)c3ccccc3)[C@H](O)[C@@H]2O)nn1	i	i	i	i	i
COCc1ccc(C(=O)N2CCC(c3[nH]ncc3-c3ccccc3)CC2)o1	i	i	i	i	i
O=C(NC1CC1)c1nc(-c2cccnc2)c2ccccn12	i	nt	i	45µM	nt
O=C(c1ccc2c(c1)OCO2)N1CCC2(CC1)N=C(c1ccccc1)NO2	i	i	i	i	39.8µM
C=CCOc1c(OC)ccc2c1CN(C1CCCC1)C(=O)CCN2CC(O)COc1ccccc1 (stereo unspecified)	nt	nt	?	40µM	nt
O=C(Cc1c[nH]c2ncc(-c3ccc(Cl)cc3)cc12)NCc1cccnc1	i	i	89µM	?	?
CC(C)C[C@@H]1N[C@H](C(=O)NCC2CC2)Cc2cn(Cc3cccnc3)c3cccc1c23	i	i	?	?	i
C=CCOc1c(OC)ccc2c1CN(CCOC)C(=O)CCN2CC(O)COc1ccccc1 (stereo unspecified)	nt	nt	?	i	nt
CC1(C)N=C(c2ccccc2)C(=O)N1CC(=O)NCCC1=CCCCC1	i	i	i	i	i
CC(C)c1ccc(CNC(=O)c2cc3n(n2)CC(c2ccc(Cl)cc2)OC3)cc1 (stereo unspecified)	i	i	32µM	28µM	i
CNC(=O)c1cc(C2CC2)nc2c1c(C1CCN([S+](=O)([O-])c3ccc(C)cc3)CC1)nn2C	nt	nt	50µM	?	nt
Cc1noc(C)c1CO[C@@H]1COCC[C@H]1NC(=O)c1cccc(=O)[nH]1	i	i	i	i	i
Cc1nn(-c2ccc(F)cc2)c(Oc2ccc(F)cc2F)c1CCC(=O)N(C)C(C)C	i	i	39.8µM	?	i
O=C(COc1ccccc1)NC1CCCc2c1[nH]c1ccccc21 (stereo unspecified)	i	i	?	?	i
COc1ccc(NC(=O)c2c(C)oc3ccn(Cc4cccc(F)c4)c(=O)c23)c(OC)c1	i	i	?	?	i
O=C(COc1ccccc1)N1CCC(Oc2cnc3c(ccn3-c3cncnc3)c2)CC1	i	i	89µM	i	i
COC(CCc1ccc(O)cc1)CC(=O)CCc1ccc(O)cc1 (stereo unspecified)	i	nt	nt	nt	nt
COc1ccccc1-c1ccc(CN2CCC(N[S+](=O)([O-])c3cccs3)C2)cc1 (stereo unspecified)	i	nt	?	?	nt
C[C@@H]1O[C@@H](OC2C(O[C@H]3[C@H](O[C@H]4CC[C@@]5(C)C(CC[C@]6(C)C5CC=C5C7CC(C)(C)CC(O)[C@]7(C)CC[C@]56C)C4(C)C)O[C@H](C(=O)O)[C@@H](O)[C@@H]3O)OC(CO)C(O)C2O)[C@H](O)[C@H](O)[C@H]1O (stereo partly specified)	i	nt	nt	nt	nt
CSCCNC(=O)c1cc(-c2cccc(C(F)(F)F)c2)c2cccn2n1	i	nt	?	?	nt
SMILES	GPT2 inh	hNpr1 antagonist	HEK cytotox	3T3 cytotox	FLuc inh
O=C(N1CCCC(Nc2ccc(F)cc2)C1)C12CC3CC(CC(C3)C1)C2 (stereo unspecified)	?	i	?	?	i
Cc1ccc2c(n1)N(C)[C@H](CO)CCN(Cc1ccc(OC(F)(F)F)cc1)C2	?	i	79µM	?	i
Cc1nn2c(c1-c1ccccc1C(C)C)N(C(=O)Cc1ccc(O)cc1)CCC2	i	i	?	?	i
CNC(=O)c1ccc(CNc2cc(C3CC(O)C3)nc(N)n2)o1 (stereo unspecified)	i	i	i	i	i
COCCN1Cc2nc(-c3ccc(OC)c(F)c3)ccc2OCC1=O	i	i	i	?	i
N#Cc1cccc(NC(=O)N2Cc3[nH]cnc3C[C@H]2c2nc(-c3ccc(Cl)cc3)no2)c1	i	i	?	79µM	i
Cc1ccc(-c2cc3c(ccn3CC3CCN([S+](C)(=O)[O-])CC3)c(N3CCOCC3)n2)cn1	i	i	i	?	i
CCc1nnc(CN(C)C(=O)c2cccc(CCC(C)(C)O)c2)o1	i	i	i	i	i
CC(=O)N1CCC(NC[C@@H]2C=C(C)[C@H](Cc3nc4ccccc4[nH]3)C[C@H]2C(C)C)CC1	i	i	89µM	112µM	i
Cc1ccc(C(=O)N(C)C2CCCc3ccccc32)cc1 (stereo unspecified)	i	i	79.4µM	?	35.5µM
Oc1ccc(-c2nc(C3CC3)nc3c2CN(CC2CCCCC2)CC3)cc1	i	i	79µM	?	i
O=C(Nc1ccc(F)cc1)c1cc(-c2ccc[nH]2)n[nH]1	i	i	i	i	5µM
COc1ccnc(-c2nnc3ccc(N(C)Cc4ccccc4)nn23)c1	i	i	56µM	?	i
CSc1ccc(-c2cccc(CN3CCC(N[S+](=O)([O-])c4c(C)noc4C)CC3)c2)cc1	nt	nt	?	14.1µM	nt
O=C1[C@H]2CN(Cc3cc(F)c(F)cc3F)C[C@H]2C(=O)N1Cc1ccc2c(c1)OCO2	i	i	?	i	i
COc1ccccc1Nc1ccnc(N2CCN(C(=O)C3CCCC3)CC2)n1	i	nt	?	?	nt
Cc1ccc(Nc2ccnc(N3CCC(C(=O)NCc4cccs4)CC3)n2)cc1	i	nt	18µM	22µM	nt
C=C1CC/C=C(/CO)C(=O)C[C@@H]2[C@@H]1CC2(C)C	i	nt	nt	nt	nt
